Screening results from PubChem BioAssay.
Compounds with a hit are over-represented: about 0.51% of the library has one in this group of screens.
E coli growth-1 = E. coli growth inhibition, primary screen, OD600 | Escherichia coli growth, 23 h; active compounds read low | OD600 absorbance (concentration not given with the values) | actives 0.21% (n = 330,000);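 active = OD600 absorbance below the run mean of sample wells minus 3.6 SD, in any replicate, cut at about 0.56 in these data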
E coli growth-2 = E. coli V3065 growth inhibition, primary screen, counter-screen for AddAB inhibitor project, absorbance, OD600 | 18 h | inhibition, % at 11.9 µM | actives 0.27% (n = 330,000);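 active = inhibition above the campaign's mean inhibition across all tested compounds plus 3 SD, cut at about 9.9% in these data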;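 note: uninfected addAB+ strain grown without phage in ampicillin broth; 0% = DMSO wells and 100% = ciprofloxacin 0.95 µg/ml wells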
Tat transport = E. coli Tat export inhibitors, primary screen, MC4100, TorA-mCherry reporter, fluorescence, single point; AID 488895, 2010; actives 0.036% (n = 340,000); inhibition, % at 10 µM;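 active = mean replicate inhibition at least 50% and at least half of replicates individually reaching 50%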;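 note: exported cargo escapes ClpAP degradation while cytoplasmic cargo is degraded and loses fluorescence; 0% = median of neutral control wells and 100% = median of NaSCN control wells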
AddAB inh = growth inhibition of E. coli expressing H. pylori AddAB, primary screen, AddAB inhibitor project, absorbance; inhibition, % at 11.9 µM; actives 0.29% (n = 330,000); AID 435030, 2010; in the data active = inhibition above about 12%;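 note: 0% = vehicle wells of infected cells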
phage Ecoli inh = growth loss of phage-infected E. coli, primary screen, RecBCD inhibitor project, absorbance, with phage, HTS. actives 0.26% (n = 360,000). inhibition, % at 11.9 µM; in the data active = inhibition above about 11%
AddAB conf = growth loss of phage-infected E. coli expressing H. pylori AddAB, confirmation, AddAB inhibitor project, absorbance, E. coli V3065, T4 phage, triplicate. OD; T4 phage with gene 2 nonsense mutations. actives 64% (n = 880). shares compounds with AddAB inh. inhibition, % at 11.9 µM;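 active = mean inhibition above a set limit taken from the earlier primary screen, cut at about 13% in these data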;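 note: higher means less bacterial growth since AddAB block lets phage replicate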
RecBCD counter = growth loss of RecBCD+ E. coli with mutant T4 phage, counter-screen for AddAB inhibitor project, absorbance, V66 E. coli; actives 73% (n = 880); inhibition, % at 11.9 µM; OD growth; shares compounds with AddAB inh;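 active = mean inhibition above the mean of solvent-only control wells plus 3 SD, cut at about 4% in these data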;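 note: optical density read after an 18 h incubation at 37 °C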
bact viab count = bacterial viability inhibition counter-screen, confirmation, counter-screen for AddAB inhibitor project, absorbance | shares compounds with AddAB inh | absorbance (AddAB counterscreen) | inhibition, % at 11.9 µM | actives 35% (n = 880) | AID 488956, 2010; in the data active = inhibition above about 25%
The depositor's hits bear a star; i = inactive; / = no result given.

SMILES	E coli growth-1	E coli growth-2	Tat transport	AddAB inh	phage Ecoli inh	AddAB conf	RecBCD counter	bact viab count
NC(=O)NN=CCCc1ccccc1	0.63	/	/	/	/	/	/	/
CCC(Sc1nc2c(cnn2-c2ccc(Cl)cc2)c(=O)[nH]1)C(=O)OC (centres undefined)	0.84	43*	-12	97*	2	0	1	0
Oc1c(C(Nc2nccs2)c2ccc(C(F)(F)F)cc2)ccc2cccnc12 (centres undefined)	0.7	/	-1	/	9	/	/	/
Oc1ccc(N=Nc2c(O)ccc3ccccc23)cc1	0.59	13*	-5	13*	3	60*	4	17
O=Nc1c2nc3ccccc3n(O)c-2c2ccccc12	0.56	20*	4	14*	6	32*	8.1*	17
CC(=O)c1cccc(NC(=O)CC2S/C(=N/N=Cc3ccccc3)NC2=O)c1 (centres undefined)	0.69	/	/	/	/	/	/	/
Oc1cccnc1SCc1ccccc1	0.7	-1	4	2	2	/	/	/
CC(O)CCC(C)O[C@@]1(c2ccccc2)OC2CC(O)C(C)OC2O1 (some centres undefined)	0.68	/	/	/	/	/	/	/
O=C(NN=Cc1cc2c(cc1Cl)OCO2)c1cccnc1	0.71	/	/	/	/	/	/	/
CN1CCN(C(c2ccccc2)c2ccccc2)CC1	0.68	-2	-10	0	4	/	/	/
Cc1cc(N/N=C/c2ccc([N+](=O)[O-])o2)nc2ccccc12	/	32*	-1	50*	7	43*	4.9*	13
C=CCN(c1ccccc1)S(=O)(=O)c1cccc(C(=O)NNC(=O)c2ccccc2O)c1	0.7	0	-4	12*	5	5	4	4
O=C(/C=C/c1ccccc1)NC(=S)NNC(=O)c1cccnc1	0.72	-6	4	-3	-4	/	/	/
C[C@@H]1Cc2c(O)c(O)cc(O)c2C(=O)O1	0.77	-2	2	4	/	/	/	/
O=C(CCN1CCN(c2ccccc2)CC1)N/N=C/c1ccc([N+](=O)[O-])o1	/	7	7	26*	7	78*	4	7
CC(=O)OC1C(=O)[C@]2(C)C(O)CC3OC[C@@]3(OC(C)=O)C2C(OC(=O)c2ccccc2)[C@]2(O)CC(OC(=O)C(O)C(NC(=O)c3ccccc3)c3ccccc3)C(C)=C1C2(C)C (some centres undefined)	0.69	/	/	/	/	/	/	/
O=C(N/N=C/c1c(O)ccc2ccccc12)c1ccc(Br)o1	/	23*	-10	21*	16*	15*	17*	11
NC(=S)n1[nH]c(-c2ccc([N+](=O)[O-])cc2)c(N=Nc2cccc(Cl)c2)c1=O	0.64	/	-8	/	2	/	/	/
CC(C)c1cc(C(C)C)c(S(=O)(=O)N2c3ccccc3[C@@]3(Br)CC4C(=O)NC(Cc5ccccc5)C(=O)N4C23)c(C(C)C)c1 (some centres undefined)	0.72	/	/	/	/	/	/	/
COc1ccc(NC(=O)CSc2nc3ncccc3[nH]2)cc1OC	0.7	3	-9	13*	5	-2	4	1
NS(=O)(=O)c1ccc(CCNC(=O)CSc2ccsc2[N+](=O)[O-])cc1	0.64	15*	-1	16*	7	40*	5.4*	32*
CCCCC(=O)O[C@H]1CC[C@H]2[C@@H]3CCc4cc(O)ccc4[C@H]3CC[C@]12C	/	-1	3	97*	4	3	0	-1
CCCNC(=O)c1cn(CC)c2cc(N3CCN(C(=O)c4ccco4)CC3)c(F)cc2c1=O	0.089*	58*	15	94*	8	99*	2	58*
Cc1cc(=O)n(-c2ccc(O)cc2)[nH]1	0.54	93*	-3	98*	11	78*	7.7*	46*
CCOCCCNC(=O)Cn1cc2c(n1)CCCC2	0.71	4	2	14*	1	-2	1	-2
SMILES	E coli growth-1	E coli growth-2	Tat transport	AddAB inh	phage Ecoli inh	AddAB conf	RecBCD counter	bact viab count
CC(C)(C)OC(=O)C(Cc1ccccc1)NC(=O)c1nc[nH]c1C(=O)NC(Cc1ccccc1)C(=O)OC(C)(C)C (centres undefined)	0.71	/	/	/	/	/	/	/
CCCC1SC(=NN=Cc2ccc(C)cc2)N(Cc2ccc(OC)cc2)C1=O (centres undefined)	0.71	/	/	/	/	/	/	/
O=C(COC(=O)Cc1n[nH]c(=O)c2ccccc12)Nc1c(Cl)cccc1C(F)(F)F	0.61	27*	-3	56*	7	-1	0	-2
Cc1ccc(C)c(/C=C/C(=O)c2ccccc(=O)c2O)c1	0.67	12*	-1	15*	8	2	6.5*	-1
CC(C)CC(COc1ccccc1)N1CCN(CC(C)C)CCC1=O (centres undefined)	0.71	/	/	/	/	/	/	/
COc1ccc(CN2C(CC(C)=O)c3cc(C(F)(F)F)ccc3S2(=O)=O)cc1 (centres undefined)	0.69	/	/	/	/	/	/	/
CCOC(=O)C1=C(C)NC2=C(C(=O)c3ccccc32)C1c1ccc([N+](=O)[O-])o1 (centres undefined)	0.63	12*	1	26*	6	32*	2	15
S=c1[nH]nc(-c2ccco2)n1N=Cc1ccc(Cl)cc1Cl	0.7	/	/	/	/	/	/	/
Cc1ccc2nc(SCC(=O)Nc3ccc4c(c3)OCCO4)[nH]c2c1	0.65	0	-1	1	-1	/	/	/
CC1(C)OC(=O)C(=NNc2ccc(O)cc2)C(=O)O1	0.69	5	22	16*	2	17*	3	5
CCC(=O)NC(c1ccc(C)cc1)c1cc(Cl)c2cccnc2c1O (centres undefined)	/	25*	-11	21*	/	16*	17*	14
Cc1nc(NN=Cc2ccccn2)sc1C	0.65	/	/	/	/	/	/	/
Cc1ccc(N2C(=O)Cc3ccccc3C2=O)cc1	0.63	2	3	4	0	/	/	/
COc1ccc(C(C)=NN2CCOCC2)c(O)c1	0.71	/	/	/	/	/	/	/
COc1cc(C=C(NC(C)=O)C(=O)Nc2ccc(NC(C)=O)cc2)ccc1OC(C)=O	0.69	/	/	/	/	/	/	/
Cc1c(OC(C)C(=O)NCC(O)c2ccccc2)ccc2c3c(c(=O)oc12)CCC3 (centres undefined)	0.68	28*	2	34*	1	-6	-1	-3
CC(C)C(C(=O)N1CCN(C(=O)OC(C)(C)C)CC1)n1cc(CCO)nn1 (centres undefined)	0.7	/	/	/	/	/	/	/
O=C(NCC1CC1(Cl)Cl)Nc1ccc(Cl)c(Cl)c1 (centres undefined)	0.43*	6	-5	13*	9	12	13*	2
O=c1oc2ccccc2c(NC(c2ccccc2)c2ccccc2)c1[N+](=O)[O-]	0.7	6	-13	39*	3	101*	5.3*	12
CC1(C)CC[C@]2(C(=O)O)CC[C@]3(CO)C(=CCC4[C@@]5(C)CC(O)C(O)[C@@](C)(C(=O)O)C5CC[C@]43C)C2C1 (some centres undefined)	0.67	/	/	/	/	/	/	/
CC[C@@]12C(=O)N(c3cccc(F)c3)C(=O)N1C(c1ccc(Cl)cc1)C1C(=O)N(C3CCCCC3)C(=O)C12 (some centres undefined)	0.69	/	/	/	/	/	/	/
